Screens (PubChem BioAssay)
BAZ2B block = BAZ2B (human) inhibition. actives 4.4% (n = 360,000). AlphaScreen BAZ2B-H3K14Ac peptide displacement. Q9UIF8. Potency, µM (series often up to 114 µM), without a hit: top-dose activity change, negative = inhibition, hits mostly inhibitors; also: % is scaled to controls: 0 for no effect and ±100 for the full control effect; nearly all actives have a fitted effect of over 60% in size
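BAZ2B (50 nM) with biotin-H3(5-23)K14Ac peptide (50 nM) in PBS pH 7.4, 0.01% Tween-20, preformed 30 min, then compound 30 min at room temperature; top concentration 110uM. AlphaScreen streptavidin donor/nickel chelate acceptor beads (10 ug/mL final), 20 min dark, signal read.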
G9a inh = blocks human histone lysine methyltransferase G9a; actives 8.8% (n = 350,000); Potency, µM (highest dose often 102 µM), for inactives: at the top dose activity, negative = inhibition, usual class: inhibitors; G9a H3K9 monomethylation, AlphaScreen, 2 h; AID 504332; also: % is scaled to controls: 0 for no effect and ±100 for the full control effect; nearly all actives have a fitted effect of over 75% in size
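AlphaScreen read-out: biotin-H3K9 peptide (500 nM) methylation by 20 nM enzyme with 20 uM SAM, 2 h at room temperature after 15 min compound preincubation; anti-monomethyl H3K9 antibody plus donor/acceptor beads, 10 min dark.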
HP1b binding inh = HP1-beta chromodomain-methylated histone interaction inhibition | Potency, µM (highest dose often 114 µM), for the others: at the top dose activity change, negative = inhibition, actives largely listed as inhibitors | actives 0.56% (n = 390,000) | P83916 | AlphaScreen HP1-beta / biotin-H3K9me3 peptide binding; also: nearly all actives have a fitted effect of over 70% in size
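Compound inhibition of the preformed complex between 50 nM HP1-beta and 50 nM biotinylated H3K9me3 peptide was read by AlphaScreen. Buffer was PBS pH 7.4 with 0.01% Tween-20. Incubations ran 30 min at room temperature, with 10 ug/mL donor/acceptor beads.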
PLK1 PBD inh = blocks phosphopeptide binding to human PLK1 polo-box domain. P53350. Plk1 PBD binding of FITC phosphopeptide, fluorescence polarization. Potency, µM, inactives show max response, negative = inhibition, most hits filed as inhibitors. actives 2.8% (n = 360,000); also: series mostly up to about 57 µM; % is scaled to controls: 0 for no effect and ±100 for the full control effect; nearly all actives have a fitted effect of over 65% in size
VDR inhibitor = blocks the human vitamin D receptor | P11473 | VDR-SRC2-3 peptide fluorescence polarization, 2 h | Potency, µM, inactives show max response, negative = inhibition, actives largely listed as inhibitors | actives 0.93% (n = 400,000) | AID 504847; also: % is scaled to controls: 0 for no effect and ±100 for the full control effect
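Measured by FP: displacement of SRC2-3 coactivator peptide from VDR by library compounds, following a two-hour ambient incubation.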
JMJD2A Tudor inh = JMJD2A Tudor domain (human) inhibition; O75164; Potency, µM (top dose mostly 114 µM), for inactives: at the top dose activity change, negative = inhibition, actives largely listed as inhibitors; AlphaScreen JMJD2A-Tudor / H3K4me3 peptide binding; actives 4.4% (n = 390,000); also: % is scaled to controls: 0 for no effect and ±100 for the full control effect; nearly all actives have a fitted effect of over 50% in size
Target sequence (O75164 whole entry, looked up, the tested form may be a part): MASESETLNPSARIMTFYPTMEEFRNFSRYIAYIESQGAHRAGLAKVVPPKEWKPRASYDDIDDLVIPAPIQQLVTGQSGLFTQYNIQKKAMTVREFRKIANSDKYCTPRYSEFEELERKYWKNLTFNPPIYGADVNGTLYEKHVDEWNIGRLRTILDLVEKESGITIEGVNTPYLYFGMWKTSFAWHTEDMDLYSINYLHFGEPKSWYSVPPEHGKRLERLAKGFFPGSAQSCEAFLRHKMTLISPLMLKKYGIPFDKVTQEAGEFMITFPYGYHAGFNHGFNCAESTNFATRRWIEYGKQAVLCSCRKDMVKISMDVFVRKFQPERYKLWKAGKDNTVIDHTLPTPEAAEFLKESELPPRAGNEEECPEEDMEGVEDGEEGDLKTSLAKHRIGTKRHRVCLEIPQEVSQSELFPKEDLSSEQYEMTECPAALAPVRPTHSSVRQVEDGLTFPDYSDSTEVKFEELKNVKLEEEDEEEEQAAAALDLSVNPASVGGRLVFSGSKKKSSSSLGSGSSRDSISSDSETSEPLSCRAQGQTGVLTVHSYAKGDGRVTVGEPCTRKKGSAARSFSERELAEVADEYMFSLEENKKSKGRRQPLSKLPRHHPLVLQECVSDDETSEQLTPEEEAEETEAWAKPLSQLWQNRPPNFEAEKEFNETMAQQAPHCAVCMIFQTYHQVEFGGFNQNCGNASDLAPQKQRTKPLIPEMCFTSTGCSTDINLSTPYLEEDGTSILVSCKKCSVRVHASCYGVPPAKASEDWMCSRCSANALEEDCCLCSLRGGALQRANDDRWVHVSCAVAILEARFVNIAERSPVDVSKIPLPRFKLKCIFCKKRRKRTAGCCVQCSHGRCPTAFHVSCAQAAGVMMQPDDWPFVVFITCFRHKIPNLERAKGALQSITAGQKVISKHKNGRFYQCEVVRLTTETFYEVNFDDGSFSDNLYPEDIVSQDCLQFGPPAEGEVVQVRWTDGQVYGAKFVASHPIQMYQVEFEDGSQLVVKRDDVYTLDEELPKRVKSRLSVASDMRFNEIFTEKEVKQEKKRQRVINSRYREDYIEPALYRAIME
* marks the source's active call; other numbers are inactive results; ? = inconclusive; / = not tested or not shown; [ ] = remark or other dose. A selection: hits, their analogues and other compounds. The true share with any hit is near 11%. Calls follow the shape of the dose curve; as a rule, active = well fitted curve in the direction sought with a large enough effect; inconclusive = small, poorly fitted or top-dose-only effect, or another doubt; inactive = no such curve, though single readings can be large; an effect the other way counts as inactive or inconclusive. Potency is read from the fitted curve at half-maximal effect.

SMILES	BAZ2B block	G9a inh	HP1b binding inh	PLK1 PBD inh	VDR inhibitor	JMJD2A Tudor inh
N#CCCn1c(=O)c(-c2cc(F)cc(F)c2)nc2cnc(OCc3ccccc3)nc21	/	-27.0%[12.7 µM]	/	/	2.9%	/
O=C(Oc1ccc(-c2cnc3ccccc3n2)cc1)c1ccc(Cl)c([N+](=O)[O-])c1	8.8%	?	7.3%	-13.3%	2.2%	-10.0%
O=c1[nH]c2ccc(S(=O)(=O)N3CCN(S(=O)(=O)c4ccc5c(c4)OCCO5)CC3)cc2[nH]c1=O	/	/	/	/	/	-19.9%
O=C1CS/C(=N/N=C/c2ccccc2)N1c1ccc(O)cc1	10.1%	/	21.2%	-2.6%	-9.0%	-13.8%
N#C/C(=C\C=C\c1ccccc1)C(=O)NCc1cccnc1	-12.8%	-6.6%	-17.1%	23.8µM*	?	?
CN(C)NC(=S)NC(=O)C12CC3CC(CC(C3)C1)C2	?	-41.8%	10.0%	-10.9%	?	?
CCCC[C@@H]1CCCO[C@@](C(=O)NCc2ccccc2)(C(F)(F)F)C1	/	/	24.0%	/	?	16.6%
O=C(O)CSc1cc(C(=O)c2ccccc2O)cn2c(=O)c3c4c(sc3nc12)CCCC4	22.4µM*	?	70.8µM*	?	-12.1%	35.5µM*
Cc1c(Cl)c(-c2n[nH]c(=S)n2-c2ccccc2)nn1C	1.7%	8.91µM*	28.4%	2.1%	-7.1%	4.47µM*
Cc1cccc(NC(=O)/C(C#N)=C\c2cn(CC(=O)O)c3ccccc23)c1	?	39.8µM*	31.0%	-4.4%	1.9%	-7.0%
Cc1sc(NC(=S)Nc2ccc(F)cc2)c(C(N)=O)c1C	-15.0%	28.2µM*	-10.0%	?	18.7%	-6.0%[11.4 µM]
CCOc1ccc(Cn2c(CNS(=O)(=O)c3ccc(Cl)s3)nc3cccnc32)cc1	-1.4%	42.6%[59 µM]	28.1%[57 µM]	/	1.7%	-17.1%
COc1cc(-c2cc(C(=O)Nc3ccc(O)cc3)c3ccccc3n2)cc(OC)c1OC	-39.0%	14.1µM*	-19.4%	26.7µM*	-24.5%	-2.2%[11.4 µM]
COCCN1C(=O)C(=O)/C(=C(/O)c2ccc(S(=O)(=O)N3CCCCC3)cc2)C1c1ccc(OC)cc1 (configuration not stated)	-3.9%[57.1 µM]	70.8µM*	47.8%	-18.5%	-10.9%	-30.4%
Cc1cccc(NC(=O)[C@H](Cc2ccccc2)NC(=O)[C@@H]2Cc3ccccc3CN2)c1	?	-8.1%[0.0925 µM]	24.9%	?	-3.6%	-29.2%
CCOc1ccccc1NC(=O)c1c(NC(=O)Cc2ccccc2)sc2c1CCCC2	1.3%	-41.3%[59 µM]	32.4%	/	-11.8%	-4.2%
Cc1cccc(NC(=O)/C(C#N)=C\c2cccnc2)c1	8.2%	50.1µM*	-4.2%	0.0%	-24.2%	-13.7%
COc1ccc(/C=C2\SC(=S)N(CC(=O)OCC(=O)Nc3ccc(C)cc3Cl)C2=O)cc1	-25.9%	14.1µM*	4.8%	-7.9%	25.9%	?
CCOC(=O)N1CCN(c2cc(N(C)CCO)c([N+](=O)[O-])c3nonc23)CC1	-18.3%	?	27.1%	-18.5%	0.8%	-10.0%
Cn1nnnc1Sc1ncnc2scc(-c3ccccc3F)c12	/	/	/	/	/	-14.4%
CC(C)(C)CN1CCNC(=O)C1CC(=O)N1CCN(c2ccccc2)CC1 (configuration not stated)	-20.0%	56.2µM*	27.9%	-6.5%	-5.3%	-21.5%
Cc1n[nH]c(=O)n(N=Cc2c[nH]c3ccccc23)c1=O	/	/	/	-2.2%	/	/
COc1c2ccoc2nc2c(OC)c(OC[C@@H](O)C(C)(C)O)ccc12	9.1%	2.0%[59 µM]	27.9%	-0.9%	-10.1%	-21.4%
C/C(=N\NC(=O)c1ccccc1-n1cccc1)c1ccccn1	/	/	/	-5.9%	/	/
O=C(NNc1c(Cl)cncc1Cl)c1sccc1Cl	1.0%	?	22.5%	-0.3%	-6.0%	0.0%
SMILES	BAZ2B block	G9a inh	HP1b binding inh	PLK1 PBD inh	VDR inhibitor	JMJD2A Tudor inh
O=Cc1ccc(-n2cc(C=O)c3ccccc32)cc1	-4.2%	-4.0%	16.6%	-12.6%	-11.9%	-1.7%
COc1cc(C2C(C(=O)c3ccco3)=C(O)C(=O)N2Cc2cccnc2)cc(OC)c1OC (configuration not stated)	-35.0%	/	5.9%	-3.3%	1.1%	89.1µM*
COc1cc(C(=O)CSc2nncn2C)cc(OC)c1OC	?	39.8µM*	42.5%	-6.2%	-11.3%	-14.2%
CCOC(=O)C(=O)c1csc(NC(=O)CCSc2ccc(C)cc2)n1	/	70.8µM*	23.9%	-11.2%	-11.4%	-16.1%
CCCCOc1ccc(Nc2cc(Cl)ccc2C(=O)O)cn1	70.8µM*	30.1%[0.501 µM]	-30.5%	23.8µM*	-15.0%	?
COc1ccccc1NC(=O)c1c(C)oc2c1CCCC2	11.3%	3.7%[59 µM]	47.5%	-1.0%	8.1%	25.3%
CCOC(=O)C1(CCCc2ccccc2)CCN(Cc2ccn[nH]2)CC1	-18.1%	50.1µM*	5.3%	-8.8%	-13.8%	-20.3%
O=C(COc1ccc(S(=O)(=O)N2CCCC2)cc1)N1CCCC1	-20.0%	-8.3%	27.7%	-0.4%	10.1%	6.2%
COc1ccc(NC(=O)C2CCN(S(=O)(=O)c3c(C)noc3/C=C/c3ccco3)CC2)cc1	/	-57.7%[59 µM]	-10.7%	/	-9.3%	10µM*
CN1c2ccc([N+](=O)[O-])cc2N(C)C1(C)c1ccccc1 (configuration not stated)	8.91µM*	/	10µM*	-3.3%	8.8%	10µM*
COc1ccccc1CNC(=O)C1(c2cccs2)CCOCC1	-2.1%	2.6%[59 µM]	33.1%	/	3.1%	-11.0%
O=C1Nc2ccccc2C1(O)C/C(=N/O)c1ccccc1 (configuration not stated)	-10.9%	-5.4%	-16.0%	26.7µM*	?	20µM*
COc1ccc(-n2nc3c(N4CCC(C(=O)NCCc5ccco5)CC4)nnc(C)c3c2C)cc1	-8.4%	-17.3%	23.5%	26.7µM*	-24.4%	50.1µM*
COc1cc(C(=O)NCC(=O)OCC(=O)Nc2nnc(-c3ccccc3)o2)cc(OC)c1OC	?	-4.3%[59 µM]	11.5%	1.1%	-18.8%	22.4µM*
CC(CS(=O)(=O)c1cccc2cccnc12)N1CCCCC1 (configuration not stated)	4.8%	25.1µM*	41.6%	-21.8%	13.2%	-13.8%
CC(=O)n1nc(-c2ccccc2)nc1NCc1ccc(F)cc1	31.7%	-11.8%[2.33 µM]	117.5%	-5.1%	2.3%	29.3%
COc1cc(C2C(C(=O)c3ccc(C)o3)=C(O)C(=O)N2Cc2ccccc2)ccc1O (configuration not stated)	-35.9%	44.7µM*	-11.0%	-8.8%	0.0%	?
COc1ccccc1N(C(=O)c1ccncc1)c1nc(-c2ccc([N+](=O)[O-])cc2)cs1	?	10µM*	?	-23.7%	-8.5%	?
N#C/C(=C/c1cn(CC(=O)O)c2ccccc12)C(=O)Nc1ccccc1	-27.6%	?	14.5%	-4.8%	-20.7%	-6.8%
O=C1[C@H]2[C@@H](C(=O)N1c1cccc3ccccc13)C1(C(=O)c3ccccc3C1=O)N1CCC[C@@H]21	?	39.8µM*	6.5%	-3.3%	-0.1%	-9.5%
Cc1ccc(N(Cc2ccco2)C(=O)c2ccc(N3CCCCC3)c([N+](=O)[O-])c2)cc1	?	?	?	-9.5%	0.7%	17.8µM*
COC(=O)C(C(C)C)N1CC(=O)c2ccccc2S1(=O)=O (configuration not stated)	/	/	61.1%	/	-21.9%	-11.0%
